Anthrax LT inh: inhibitors of anthrax lethal toxin internalization; Cells, anthrax lethal toxin internalization, FRET ratio (460/530); Potency, µM (doses to about 40 µM), for the others: at the highest dose activity change, negative = inhibition, usual class: inhibitors; 70,000 tested, 0.67% active; further: on the % scale 0 is the no-effect control and ±100 the full control effect; nearly all actives have a fitted effect of over 50% in size
SmPrx2 inh: Schistosoma mansoni Prx2 inhibition; S. mansoni Prx2 activity coupled to TGR/GSH (TGR is thioredoxin glutathione reductase), NADPH fluorescence loss, qHTS; Potency, µM; 65,000 tested, 0.07% active
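Prx2 inhibition was measured as reduced NADPH consumption when electrons flowed from NADPH through TGR and glutathione to Prx2 and H2O2. Plates were read kinetically over 8 min; enzyme reagents were held at 4 deg C during dispensing.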
AmpC inh det: inhibitors of E. coli AmpC beta-lactamase with detergent; purified AmpC, nitrocefin hydrolysis with detergent; 71,000 tested, 0.09% active; Potency, µM (doses to about 28.7 µM), inactives show top-dose activity change, negative = inhibition; active means well fitted curve in the direction sought with a large enough effect; inconclusive means small, poorly fitted or top-dose-only effect; further: on the % scale 0 is the no-effect control and ±100 the full control effect
Target sequence (P00811 whole entry, looked up): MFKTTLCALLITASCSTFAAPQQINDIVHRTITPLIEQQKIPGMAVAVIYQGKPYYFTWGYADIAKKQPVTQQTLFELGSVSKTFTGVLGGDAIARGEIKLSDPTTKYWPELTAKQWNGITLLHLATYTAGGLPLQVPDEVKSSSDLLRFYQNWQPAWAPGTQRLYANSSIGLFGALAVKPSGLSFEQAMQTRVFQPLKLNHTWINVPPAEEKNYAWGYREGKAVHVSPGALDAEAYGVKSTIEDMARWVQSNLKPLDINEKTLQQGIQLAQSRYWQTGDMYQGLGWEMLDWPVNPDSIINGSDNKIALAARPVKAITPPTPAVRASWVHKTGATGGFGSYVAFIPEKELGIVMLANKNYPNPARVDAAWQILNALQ
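E. coli AmpC (5.3 nM) in 20 mM phosphate pH 7.0 with 0.01% Triton X-100, preincubated 15 min RT with compound; nitrocefin (2 uL of 800 uM stock) hydrolysis followed by 480 nm absorbance every 20 s over 4 min.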
AmpC inh no det: inhibitors of E. coli AmpC beta-lactamase without detergent | 71,000 tested, 1.8% active | Potency, µM (highest dose often 28.7 µM), without a hit: top-dose activity change, negative = inhibition | AID 585 | AmpC nitrocefin hydrolysis, absorbance 480 nm, no detergent | P00811; further: % of control where 0% means no effect
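AmpC, 20 mM phosphate pH 7.0; 15 min cpd preinc, RT; start with nitrocefin (800 uM stock); A480 kinetic read, 20 s intervals, 4 min. No-enzyme wells = negative control.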
* marks the source's active call; other numbers are inactive results; ? = inconclusive; / = not tested or not shown; [ ] = another dose, or the depositor's remark. Hits are enriched below; roughly 2.6% of the tested compounds scored in any of these assays. Unless noted, the call rests on the fitted dose curve. Potency means the concentration at half of the fitted maximal effect.

SMILES	Anthrax LT inh	SmPrx2 inh	AmpC inh det	AmpC inh no det
CC(C)c1ccc2oc(-c3cc(N)ccc3O)nc2c1	13µM*	/	-2%	-7%
COc1ccc(C(=O)C(CN2CCOCC2)c2ccccc2)cc1F (stereo not given)	16µM*	>57	-2%	76%
COc1cccc(-c2cc(N)nn2C(=O)Nc2ccc(Cl)cc2)c1	?	>57	14%	4µM*[single pt active]
CCOC(=O)C1Cn2c(nc3c(c2=O)C2(CCCC2)Cc2ccccc2-3)S1 (stereo not given)	?	/	-4%	71%
CCN1C[C@@]2(COC(=O)c3ccccc3N3C(=O)C[C@H](C)C3=O)CC[C@H](OC)[C@@]34[C@@H]5CC6[C@@H](OC)C[C@@](O)([C@H]5[C@H]6OC)C(O)([C@@H]13)[C@@H](OC)[C@H]24	?	>57	0%	48%
Cn1c(=O)oc2cc(S(=O)(=O)N3CCCC(C(=O)N4CCn5c4nc4ccccc45)C3)ccc21 (stereo not given)	-1%	>57	12%	4µM*[single pt active]
OC(COc1ccc(Cl)cc1)CN1CCCCC1 (stereo not given)	-17%	>57	1%	-2%
COc1cc(OC)c(C(=O)Oc2ccc3c(c2)OCO3)cc1OC	?	>57	-2%	47%
CCOC(=O)N1CCC(NC(=O)CN2C(=O)CCSc3ccccc32)CC1	4%	>57	11%	4µM*[single pt active]
[O-][N+]1(CC[N+]2([O-])CCCCC2)CCCCC1	-21%[8 µM]	>57	-5%[5.75 µM]	-5%[5.75 µM]
C=C(C)COc1ccc(-c2[nH]ncc2Oc2cccc(OC)c2)c(O)c1	?	?	3%	10µM*
Cc1ccc(CNC(=O)c2cc3c(-c4ccc(Cl)cc4)nn(C)c3s2)o1	-8%	>57	16%	4µM*[single pt active]
Cc1nc(N(C)C)c2sc(=S)n(C)c2n1	-5%	>57	7%	4µM*[single pt active]
C=CCOC(=O)C1=C(C)Nc2nnnn2C1c1cc(OC)ccc1OC (stereo not given)	7%	>57	-5%	14%
COc1ccc(S(=O)(=O)Cc2ccc(C(=O)N3CCN(c4ccc(Cl)cc4)CC3)o2)cc1	13µM*	>57	5%	84%
CCOC(=O)CN1c2ccccc2NC(=O)CC1C (stereo not given)	-6%	>57	13%	4µM*[single pt active]
C[C@H]1CN(S(=O)(=O)c2cccc3cnccc23)CCN1	9%	>57	-2%	1%
C=CCSC1=N/C(=C\c2ccc3c(c2)OCO3)C(=O)S1	22%	>57	3%	4µM*
CCCNC(=O)CS(=O)Cc1nc(-c2ccccc2C)oc1C (stereo not given)	?	>57	13%	4µM*[single pt active]
O=C(O)Cc1cc(Cl)ccc1O	-7%[8 µM]	>57	-5%[5.75 µM]	-13%[5.75 µM]
CCn1c(=O)c2cc(C(=O)N3CCOCC3)sc2c2ccccc21	-16%	>57	14%	4µM*[single pt active]
CCOC(=O)C1CCN(c2c(NCc3ccc(C(=O)O)cc3)c(=O)c2=O)CC1	-5%	>57	15%	4%
Oc1ccc(-c2nc(-c3ccc(O)c(O)c3)cs2)cc1	13µM*	/	1%	-24%
Clc1ccc2c(NC3CCC(N4CCCCC4)CC3)ccnc2c1 (stereo not given)	2.5µM*	>57	1%[5.75 µM]	5%[5.75 µM]
CC(C)(C)c1cc(/C=C(\C#N)C(N)=S)cc(C(C)(C)C)c1O	7.9µM*	>57	-1%	-1%
SMILES	Anthrax LT inh	SmPrx2 inh	AmpC inh det	AmpC inh no det
c1cncc(CNc2cc(-c3ccc4c(c3)OCO4)ncn2)c1	3%	>57	-3%	-2%
CC(C)Cc1cc(C(=O)Nc2sc3c(c2C#N)CCCC3)no1	7.9µM*	>57	12%	4µM*[single pt active]
Cc1ccccc1/C=C\C1=NCCN1	-2%	>57	0%	-6%
O=C(NC1CCCCC1)NC1CCN(S(=O)(=O)c2ccc3c(c2)OCCO3)CC1	?	>57	13%	10µM*[single pt active]
CN(C)c1ccc(C(=O)OCC(=O)c2cccs2)cc1	-14%	>57	10%	-2%
O=C(Nc1nc(-c2ccc(S(=O)(=O)N3CCCC3)cc2)cs1)c1ccco1	/	>57	-2%	-8%
Nc1nc(N)c2nn(-c3ccc(C(=O)O)cc3)nc2n1	-2%[8 µM]	>57	-3%[5.75 µM]	5%[5.75 µM]
Cc1nc(NC2CCCCC2)c2nc(-c3ccccc3)n(CCN3CCCCC3)c2n1	?	/	12%	138%
CN(C)c1ncc2nc(-c3ccc(F)cc3)c(=O)n(CCC#N)c2n1	-6%	>57	0%	2%
